# From PMC7862700, “An all-to-all approach to the identification of sequence-specific readers for epigenetic DNA modifications on cytosine”
# What was measured:
# Test in all cases: DAPPL (digital affinity profiling via proximity ligation, sequencing); 10 mM Tris-HCl pH 7.5, 50 mM NaCl, 1 mM DTT, 4% glycerol, room temperature, 30 min; GST-TFs on glutathione beads, 16-mer random dsDNA library, 0.1% formaldehyde crosslink after washing; high values mean tight binding
# [1] = biological target: T1, FLI1 (Homo sapiens, UniProt Q01543 1-452); settings: protein: recombinant; tags: N-terminal GST; dsDNA, one strand shown
# T1 sequence: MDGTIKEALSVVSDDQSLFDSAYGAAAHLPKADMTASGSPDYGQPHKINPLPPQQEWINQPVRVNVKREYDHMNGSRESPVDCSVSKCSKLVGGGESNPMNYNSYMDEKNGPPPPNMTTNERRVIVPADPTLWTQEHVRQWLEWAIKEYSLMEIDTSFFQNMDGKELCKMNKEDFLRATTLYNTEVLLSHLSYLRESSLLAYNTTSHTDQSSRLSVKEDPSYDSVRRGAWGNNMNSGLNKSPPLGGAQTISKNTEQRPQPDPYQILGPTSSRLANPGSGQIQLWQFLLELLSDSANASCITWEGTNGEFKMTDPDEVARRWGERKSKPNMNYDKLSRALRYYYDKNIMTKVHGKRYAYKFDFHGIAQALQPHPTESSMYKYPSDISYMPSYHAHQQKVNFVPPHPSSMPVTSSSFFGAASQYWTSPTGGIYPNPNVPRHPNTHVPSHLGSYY
# Procedure, shortened: (§1)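 A tag-only sample was pooled with DNA-barcoded human transcription factors that had been expressed in yeast as GST fusions and captured on glutathione beads. The pools were incubated for 30 min at room temperature with 200 nmole of a random double-stranded 16-mer DNA library in Tris/NaCl/DTT/glycerol buffer, then washed, crosslinked with 0.1% formaldehyde, proximity-ligated (BsaI/T4 ligase, 1 h, 37 °C), PCR-amplified and sequenced on an Illumina NextSeq500. Binding signal is each hexamer's read frequency for a factor divided by its frequency for the tag-only sample.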
# [2] = biological target: T2, ELK1 (Homo sapiens, UniProt P19419 1-428); settings: protein: recombinant; tags: N-terminal GST; dsDNA, one strand shown
# T2 sequence: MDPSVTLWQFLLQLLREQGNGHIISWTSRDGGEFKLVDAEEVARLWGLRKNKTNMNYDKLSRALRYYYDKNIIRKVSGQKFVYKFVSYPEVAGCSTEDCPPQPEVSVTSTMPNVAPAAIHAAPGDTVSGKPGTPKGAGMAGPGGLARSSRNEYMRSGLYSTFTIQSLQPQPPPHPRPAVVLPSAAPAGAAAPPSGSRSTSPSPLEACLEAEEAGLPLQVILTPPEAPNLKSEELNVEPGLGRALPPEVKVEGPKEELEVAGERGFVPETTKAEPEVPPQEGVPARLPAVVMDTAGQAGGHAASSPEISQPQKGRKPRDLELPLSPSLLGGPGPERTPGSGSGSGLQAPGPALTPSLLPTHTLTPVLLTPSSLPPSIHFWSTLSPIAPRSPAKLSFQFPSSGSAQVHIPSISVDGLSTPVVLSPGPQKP
# Procedure, shortened: as §1
# [3] = biological target: T3, GABPA (Homo sapiens, UniProt Q06546 1-454); settings: protein: recombinant; tags: N-terminal GST; dsDNA, one strand shown
# T3 sequence: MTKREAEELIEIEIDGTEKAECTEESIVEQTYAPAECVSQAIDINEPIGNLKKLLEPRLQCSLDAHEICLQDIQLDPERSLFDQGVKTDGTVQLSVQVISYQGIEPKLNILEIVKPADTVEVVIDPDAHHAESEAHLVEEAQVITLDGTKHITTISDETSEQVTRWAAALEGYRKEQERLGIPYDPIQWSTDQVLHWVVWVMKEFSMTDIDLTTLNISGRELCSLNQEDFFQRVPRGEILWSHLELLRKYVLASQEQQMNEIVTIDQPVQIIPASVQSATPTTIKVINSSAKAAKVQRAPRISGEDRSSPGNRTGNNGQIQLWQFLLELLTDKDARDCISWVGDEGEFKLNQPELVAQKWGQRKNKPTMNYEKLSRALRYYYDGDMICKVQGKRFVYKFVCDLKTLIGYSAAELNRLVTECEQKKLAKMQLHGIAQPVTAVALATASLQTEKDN
# Procedure, shortened: as §1
# [4] = biological target: T4, ERG (Homo sapiens, UniProt P11308 1-479); settings: protein: recombinant; tags: N-terminal GST; dsDNA, one strand shown
# T4 sequence: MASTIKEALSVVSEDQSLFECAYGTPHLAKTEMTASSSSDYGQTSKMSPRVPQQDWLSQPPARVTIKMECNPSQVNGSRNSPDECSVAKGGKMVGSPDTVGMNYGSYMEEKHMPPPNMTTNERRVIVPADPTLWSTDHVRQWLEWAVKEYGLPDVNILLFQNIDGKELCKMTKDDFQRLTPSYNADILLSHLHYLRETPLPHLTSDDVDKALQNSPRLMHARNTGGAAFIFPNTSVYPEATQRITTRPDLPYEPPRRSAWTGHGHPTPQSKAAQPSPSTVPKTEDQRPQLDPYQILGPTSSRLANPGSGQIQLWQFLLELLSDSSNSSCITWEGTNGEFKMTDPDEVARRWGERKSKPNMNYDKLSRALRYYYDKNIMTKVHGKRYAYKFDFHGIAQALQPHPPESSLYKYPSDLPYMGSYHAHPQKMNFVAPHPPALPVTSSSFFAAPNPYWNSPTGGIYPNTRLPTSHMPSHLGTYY
# Procedure, shortened: as §1
# [5] = biological target: ELF1 (Homo sapiens, UniProt P32519 1-619); settings: protein: recombinant; tags: N-terminal GST; dsDNA, one strand shown
# Procedure, shortened: as §1
# [6] = biological target: T5, EHF (Homo sapiens, UniProt Q9NZC4 1-300); settings: protein: recombinant; tags: N-terminal GST; dsDNA, one strand shown
# T5 sequence: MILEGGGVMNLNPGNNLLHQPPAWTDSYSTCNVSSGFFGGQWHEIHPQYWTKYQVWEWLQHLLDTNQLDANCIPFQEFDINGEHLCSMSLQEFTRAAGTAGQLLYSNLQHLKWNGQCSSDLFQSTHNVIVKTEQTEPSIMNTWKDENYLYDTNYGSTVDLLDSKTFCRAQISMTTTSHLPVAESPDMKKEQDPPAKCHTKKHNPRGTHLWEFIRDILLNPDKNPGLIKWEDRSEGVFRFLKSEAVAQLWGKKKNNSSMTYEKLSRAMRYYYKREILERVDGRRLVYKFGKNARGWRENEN
# Procedure, shortened: as §1
# [7] = biological target: SPI1 (Homo sapiens, UniProt P17947 1-270); settings: protein: recombinant; tags: N-terminal GST; dsDNA, one strand shown
# Procedure, shortened: as §1
# [8] = biological target: SPIB (Homo sapiens, UniProt Q01892 1-262); settings: protein: recombinant; tags: N-terminal GST; dsDNA, one strand shown
# Procedure, shortened: as §1
# [9] = biological target: T6, ELK3 (Homo sapiens, UniProt P41970 1-407); settings: protein: recombinant; tags: N-terminal GST; dsDNA, one strand shown
# T6 sequence: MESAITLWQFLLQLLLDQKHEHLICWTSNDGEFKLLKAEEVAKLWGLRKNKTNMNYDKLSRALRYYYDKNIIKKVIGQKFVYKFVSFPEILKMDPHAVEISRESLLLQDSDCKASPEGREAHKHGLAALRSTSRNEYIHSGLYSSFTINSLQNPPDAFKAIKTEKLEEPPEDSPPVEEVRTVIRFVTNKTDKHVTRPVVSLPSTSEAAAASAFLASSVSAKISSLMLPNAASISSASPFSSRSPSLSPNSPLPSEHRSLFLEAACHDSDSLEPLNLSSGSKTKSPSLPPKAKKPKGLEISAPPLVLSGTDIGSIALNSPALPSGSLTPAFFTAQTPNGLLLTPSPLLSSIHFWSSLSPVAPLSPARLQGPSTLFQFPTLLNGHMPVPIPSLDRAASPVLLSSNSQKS
# Procedure, shortened: as §1
# [10] = biological target: T7, FEV (Homo sapiens, UniProt Q99581 1-238); settings: protein: recombinant; tags: N-terminal GST; dsDNA, one strand shown
# T7 sequence: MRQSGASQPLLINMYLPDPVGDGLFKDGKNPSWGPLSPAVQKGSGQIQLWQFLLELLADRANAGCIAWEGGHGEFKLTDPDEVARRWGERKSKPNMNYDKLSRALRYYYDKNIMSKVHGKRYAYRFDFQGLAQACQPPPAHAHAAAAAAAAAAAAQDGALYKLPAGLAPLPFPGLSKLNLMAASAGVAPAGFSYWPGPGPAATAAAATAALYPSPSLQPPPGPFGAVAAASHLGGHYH
# Procedure, shortened: as §1
# [11] = biological target: ETV5 (Homo sapiens, UniProt P41161 1-510); settings: protein: recombinant; tags: N-terminal GST; dsDNA, one strand shown
# Procedure, shortened: as §1
# [12] = biological target: HSF1 (Homo sapiens, UniProt Q00613 1-529); settings: protein: recombinant; tags: N-terminal GST; chain copies: 3; dsDNA, one strand shown
# Procedure, shortened: as §1
# [13] = biological target: T8, SPIC (Homo sapiens, UniProt Q8N5J4 1-248); settings: protein: recombinant; tags: N-terminal GST; dsDNA, one strand shown
# T8 sequence: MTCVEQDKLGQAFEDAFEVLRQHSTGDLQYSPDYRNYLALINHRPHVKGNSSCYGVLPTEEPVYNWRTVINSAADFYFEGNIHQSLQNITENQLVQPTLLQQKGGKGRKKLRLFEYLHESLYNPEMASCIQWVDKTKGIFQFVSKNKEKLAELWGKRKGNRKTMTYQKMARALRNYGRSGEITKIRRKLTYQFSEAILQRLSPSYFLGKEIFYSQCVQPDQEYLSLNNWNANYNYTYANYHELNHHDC
# Procedure, shortened: as §1
# [14] = biological target: ELF4 (Homo sapiens, UniProt Q99607 1-663); settings: protein: recombinant; tags: N-terminal GST; dsDNA, one strand shown
# Procedure, shortened: as §1
# [15] = biological target: T9, ELK4 (Homo sapiens, UniProt P28324-2 1-405); settings: protein: recombinant; tags: N-terminal GST; dsDNA, one strand shown
# T9 sequence: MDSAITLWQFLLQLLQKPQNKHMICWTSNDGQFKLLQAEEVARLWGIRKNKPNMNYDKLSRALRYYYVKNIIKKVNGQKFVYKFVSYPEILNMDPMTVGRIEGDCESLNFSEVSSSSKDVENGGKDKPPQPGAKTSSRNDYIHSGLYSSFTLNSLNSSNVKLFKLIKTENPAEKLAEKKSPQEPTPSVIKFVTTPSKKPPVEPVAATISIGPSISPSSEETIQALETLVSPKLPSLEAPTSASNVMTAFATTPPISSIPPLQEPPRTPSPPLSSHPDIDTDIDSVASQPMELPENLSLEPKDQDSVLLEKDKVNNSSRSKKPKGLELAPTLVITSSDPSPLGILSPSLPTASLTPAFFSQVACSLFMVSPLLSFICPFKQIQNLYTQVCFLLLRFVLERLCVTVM
# Procedure, shortened: as §1
# [16] = biological target: T10, ETV2 (Homo sapiens, UniProt O00321 1-342); settings: protein: recombinant; tags: N-terminal GST; dsDNA, one strand shown
# T10 sequence: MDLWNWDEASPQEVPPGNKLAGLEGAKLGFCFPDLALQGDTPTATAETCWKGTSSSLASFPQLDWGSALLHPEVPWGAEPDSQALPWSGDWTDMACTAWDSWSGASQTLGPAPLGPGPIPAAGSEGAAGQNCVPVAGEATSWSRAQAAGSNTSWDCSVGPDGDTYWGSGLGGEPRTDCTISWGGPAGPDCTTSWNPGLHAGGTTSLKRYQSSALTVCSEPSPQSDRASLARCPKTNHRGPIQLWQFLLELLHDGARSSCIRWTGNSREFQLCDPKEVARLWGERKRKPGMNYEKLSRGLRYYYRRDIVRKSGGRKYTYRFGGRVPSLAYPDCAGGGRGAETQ
# Procedure, shortened: as §1
# [17] = biological target: T11, ELF3 (Homo sapiens, UniProt P78545 1-371); settings: protein: recombinant; tags: N-terminal GST; dsDNA, one strand shown
# T11 sequence: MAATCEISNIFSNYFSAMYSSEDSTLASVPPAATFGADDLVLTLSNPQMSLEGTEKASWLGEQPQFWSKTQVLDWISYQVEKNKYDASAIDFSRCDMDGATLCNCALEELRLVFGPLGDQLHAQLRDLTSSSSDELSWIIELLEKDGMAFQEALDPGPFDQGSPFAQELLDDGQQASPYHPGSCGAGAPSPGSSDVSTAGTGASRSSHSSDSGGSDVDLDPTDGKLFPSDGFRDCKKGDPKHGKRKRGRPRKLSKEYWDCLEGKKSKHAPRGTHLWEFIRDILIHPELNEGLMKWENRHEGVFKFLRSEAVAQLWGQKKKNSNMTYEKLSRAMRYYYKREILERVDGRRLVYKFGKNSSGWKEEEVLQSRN
# Procedure, shortened: as §1
# [18] = biological target: CRX (Homo sapiens, UniProt O43186 1-299); settings: protein: recombinant; tags: N-terminal GST; dsDNA, one strand shown
# Procedure, shortened: as §1
# [19] = biological target: ETV1 (Homo sapiens, UniProt P50549 1-477); settings: protein: recombinant; tags: N-terminal GST; dsDNA, one strand shown
# Procedure, shortened: as §1
# ELF1, sequence (P32519 whole entry): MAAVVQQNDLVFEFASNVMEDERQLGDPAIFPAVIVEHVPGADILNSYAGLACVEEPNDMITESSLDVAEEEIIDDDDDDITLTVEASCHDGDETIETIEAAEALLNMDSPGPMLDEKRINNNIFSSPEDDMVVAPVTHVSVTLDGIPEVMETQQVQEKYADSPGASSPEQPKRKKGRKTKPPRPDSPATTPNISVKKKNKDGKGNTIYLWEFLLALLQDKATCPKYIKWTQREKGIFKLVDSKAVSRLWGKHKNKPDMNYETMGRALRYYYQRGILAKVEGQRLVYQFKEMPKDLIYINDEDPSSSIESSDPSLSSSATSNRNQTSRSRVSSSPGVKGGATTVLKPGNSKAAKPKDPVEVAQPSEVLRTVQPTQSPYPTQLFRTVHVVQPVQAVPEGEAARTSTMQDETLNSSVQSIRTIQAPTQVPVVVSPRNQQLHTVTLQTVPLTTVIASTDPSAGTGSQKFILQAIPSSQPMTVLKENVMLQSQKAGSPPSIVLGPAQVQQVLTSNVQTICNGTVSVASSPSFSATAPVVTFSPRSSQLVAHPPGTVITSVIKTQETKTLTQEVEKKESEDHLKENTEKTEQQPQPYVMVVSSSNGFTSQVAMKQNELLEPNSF
# ETV5, sequence (P41161 whole entry): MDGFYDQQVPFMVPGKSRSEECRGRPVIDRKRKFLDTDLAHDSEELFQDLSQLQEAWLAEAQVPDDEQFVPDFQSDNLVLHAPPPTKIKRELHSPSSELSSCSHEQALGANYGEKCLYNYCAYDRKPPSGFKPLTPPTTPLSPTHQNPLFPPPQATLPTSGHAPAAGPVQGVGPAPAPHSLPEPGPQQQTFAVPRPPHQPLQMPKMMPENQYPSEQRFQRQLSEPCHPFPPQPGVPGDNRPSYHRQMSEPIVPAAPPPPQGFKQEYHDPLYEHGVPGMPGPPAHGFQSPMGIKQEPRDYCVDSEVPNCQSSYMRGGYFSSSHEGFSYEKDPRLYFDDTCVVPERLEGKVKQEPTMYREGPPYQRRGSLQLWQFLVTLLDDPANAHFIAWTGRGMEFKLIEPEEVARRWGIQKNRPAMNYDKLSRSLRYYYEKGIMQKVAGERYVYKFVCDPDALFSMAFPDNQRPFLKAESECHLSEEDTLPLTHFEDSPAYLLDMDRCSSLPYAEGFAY
# ETV1, sequence (P50549 whole entry): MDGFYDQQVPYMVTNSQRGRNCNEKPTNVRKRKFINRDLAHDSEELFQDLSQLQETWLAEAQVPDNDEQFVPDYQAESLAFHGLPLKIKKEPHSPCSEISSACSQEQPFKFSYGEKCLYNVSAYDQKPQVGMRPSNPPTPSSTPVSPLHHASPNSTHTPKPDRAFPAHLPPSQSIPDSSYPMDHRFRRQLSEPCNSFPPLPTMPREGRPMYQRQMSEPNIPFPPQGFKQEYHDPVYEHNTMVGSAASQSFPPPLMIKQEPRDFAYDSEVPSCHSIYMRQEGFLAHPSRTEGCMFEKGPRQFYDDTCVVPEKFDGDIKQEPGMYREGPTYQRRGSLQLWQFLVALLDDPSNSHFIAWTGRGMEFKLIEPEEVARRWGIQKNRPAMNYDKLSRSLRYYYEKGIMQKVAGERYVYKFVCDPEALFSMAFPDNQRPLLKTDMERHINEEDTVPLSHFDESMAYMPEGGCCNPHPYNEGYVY
# SPIB, sequence (Q01892 whole entry): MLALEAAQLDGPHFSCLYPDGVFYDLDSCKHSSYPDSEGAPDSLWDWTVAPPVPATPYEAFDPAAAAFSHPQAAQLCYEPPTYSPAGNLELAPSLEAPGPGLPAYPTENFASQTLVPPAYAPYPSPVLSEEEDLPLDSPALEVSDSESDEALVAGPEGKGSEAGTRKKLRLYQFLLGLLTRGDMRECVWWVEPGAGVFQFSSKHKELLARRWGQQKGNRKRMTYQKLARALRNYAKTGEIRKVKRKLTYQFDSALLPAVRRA
# CRX, sequence (O43186 whole entry): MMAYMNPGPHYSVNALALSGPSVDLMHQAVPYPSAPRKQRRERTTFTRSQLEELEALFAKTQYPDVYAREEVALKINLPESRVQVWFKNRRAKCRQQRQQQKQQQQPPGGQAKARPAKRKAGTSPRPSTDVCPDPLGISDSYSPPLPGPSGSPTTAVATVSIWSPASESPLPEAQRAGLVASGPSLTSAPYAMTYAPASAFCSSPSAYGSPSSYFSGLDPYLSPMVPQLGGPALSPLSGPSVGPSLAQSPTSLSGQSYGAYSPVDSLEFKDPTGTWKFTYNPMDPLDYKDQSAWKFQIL
# HSF1, sequence (Q00613 whole entry): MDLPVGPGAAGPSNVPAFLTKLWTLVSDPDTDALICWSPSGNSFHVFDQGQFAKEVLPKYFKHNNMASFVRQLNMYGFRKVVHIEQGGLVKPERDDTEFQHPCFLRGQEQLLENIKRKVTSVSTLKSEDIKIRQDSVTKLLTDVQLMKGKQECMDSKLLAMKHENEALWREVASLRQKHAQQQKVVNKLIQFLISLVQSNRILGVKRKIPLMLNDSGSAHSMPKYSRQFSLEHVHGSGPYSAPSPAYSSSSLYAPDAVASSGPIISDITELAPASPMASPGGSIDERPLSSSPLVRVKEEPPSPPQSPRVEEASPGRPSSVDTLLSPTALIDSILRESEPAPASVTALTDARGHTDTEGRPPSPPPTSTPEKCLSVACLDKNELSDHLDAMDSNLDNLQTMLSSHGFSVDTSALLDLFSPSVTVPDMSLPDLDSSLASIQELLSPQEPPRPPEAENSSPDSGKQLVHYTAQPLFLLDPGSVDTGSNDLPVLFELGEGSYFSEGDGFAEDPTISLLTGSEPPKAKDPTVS
# ELF4, sequence (Q99607 whole entry): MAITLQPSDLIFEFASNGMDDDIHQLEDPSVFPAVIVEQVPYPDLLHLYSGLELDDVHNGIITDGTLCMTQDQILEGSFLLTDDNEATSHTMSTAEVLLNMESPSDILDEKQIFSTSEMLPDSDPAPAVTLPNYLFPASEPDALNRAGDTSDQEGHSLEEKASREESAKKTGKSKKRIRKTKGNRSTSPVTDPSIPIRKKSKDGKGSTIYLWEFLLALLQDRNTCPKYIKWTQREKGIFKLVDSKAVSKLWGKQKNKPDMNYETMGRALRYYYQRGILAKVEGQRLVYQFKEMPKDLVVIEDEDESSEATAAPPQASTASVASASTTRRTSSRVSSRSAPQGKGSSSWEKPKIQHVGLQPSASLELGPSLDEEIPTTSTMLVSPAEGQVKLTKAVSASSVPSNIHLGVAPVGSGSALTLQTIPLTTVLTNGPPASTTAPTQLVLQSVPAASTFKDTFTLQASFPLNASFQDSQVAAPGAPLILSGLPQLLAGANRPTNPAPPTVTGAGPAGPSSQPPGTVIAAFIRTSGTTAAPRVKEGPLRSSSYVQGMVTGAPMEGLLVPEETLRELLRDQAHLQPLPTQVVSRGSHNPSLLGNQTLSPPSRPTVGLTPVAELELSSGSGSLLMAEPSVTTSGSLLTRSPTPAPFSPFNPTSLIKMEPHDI
sequence,measurement,setting,value
ACTATA,binding signal,[1],"1.37 fold enrichment (6-mer frequency, TF over GST control)"
same,binding signal,[2],"1.28 fold enrichment (6-mer frequency, TF over GST control)"
same,binding signal,[3],"1.33 fold enrichment (6-mer frequency, TF over GST control)"
same,binding signal,[4],"1.31 fold enrichment (6-mer frequency, TF over GST control)"
same,binding signal,[5],"1.33 fold enrichment (6-mer frequency, TF over GST control)"
same,binding signal,[6],"1.29 fold enrichment (6-mer frequency, TF over GST control)"
same,binding signal,[7],"1.43 fold enrichment (6-mer frequency, TF over GST control)"
same,binding signal,[8],"1.28 fold enrichment (6-mer frequency, TF over GST control)"
same,binding signal,[9],"1.29 fold enrichment (6-mer frequency, TF over GST control)"
same,binding signal,[10],"1.29 fold enrichment (6-mer frequency, TF over GST control)"
same,binding signal,[11],"1.33 fold enrichment (6-mer frequency, TF over GST control)"
same,binding signal,[12],"1.26 fold enrichment (6-mer frequency, TF over GST control)"
same,binding signal,[13],"1.26 fold enrichment (6-mer frequency, TF over GST control)"
same,binding signal,[14],"1.3 fold enrichment (6-mer frequency, TF over GST control)"
same,binding signal,[15],"1.42 fold enrichment (6-mer frequency, TF over GST control)"
same,binding signal,[16],"1.3 fold enrichment (6-mer frequency, TF over GST control)"
same,binding signal,[17],"1.38 fold enrichment (6-mer frequency, TF over GST control)"
same,binding signal,[18],"1.4 fold enrichment (6-mer frequency, TF over GST control)"
same,binding signal,[19],"1.26 fold enrichment (6-mer frequency, TF over GST control)"
